Common to all, as to assay: NCI-60 one-dose screen, 48 h (100 = growth as untreated, 0 = no growth, -100 = all killed)
What all share (settings): 10 µM unless noted

Assay [1] relates to HCT-15 colon.
The test system of assay [2] is HT29 colon.
Assay [3] has as its system SNB-75 CNS.
For assay [4], the system named is SNB-19 CNS.
Assay [5] has as its system U251 CNS.
Assay [6] has as its system PC-3 prostate.
Assay [7] has as its system SK-MEL-5 melanoma.
Assay [8] concerns UACC-62 melanoma.
Assay [9] deals with LOX IMVI melanoma.
Assay [10] has as its system SK-MEL-28 melanoma.

This is part of a sample that, as a whole, favours compounds with a hit. Of some 83,000 tested, about 20% had one in any assay.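 96-well plates, one dose, 48 hours. Percent growth reported; active if below 10.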 A number with no mark means an inactive call. Active and inactive are the calls of the source.

Consider `CC1(C)NCCC[C@]2(C)[C@H]3C=CC4=C5C[C@](C)(CO)CC[C@]5(C)CC[C@@]4(C)[C@]3(C)CC[C@@H]12`, for which the growth in [1] was -89.3% [100 µM] (active); in assay [2], -62.1% [100 µM] (active); in [3], -97.7% [100 µM] (active); in [4], -90.4% [100 µM] (active); in assay [5] it was -59.7% [100 µM] (active); in [6], -79.1% [100 µM] (active). Moreover, the growth was -91.5% [100 µM] (active) in assay [7], -94.3% [100 µM] (active) in assay [8], -91.5% [100 µM] (active) in assay [9] and -97.3% [100 µM] (active) in assay [10].
With `CCN(CC)c1ccc(/C=C/c2ccc3cc(C)ccc3[n+]2CC)cc1`, the growth is 13.3% in assay [1]; -14.4% (active) in assay [2]; 7.55% (active) in assay [3]; 24.8% in assay [4]; 9.59% (active) in [5]; -0.319% (active) in assay [6]. Moreover, the growth in assay [7] was -97.5% (active); in assay [8] it was 1.47% (active); in assay [9], -8.32% (active); in assay [10], 2.66% (active).
In the case of `c1ccc(-c2nnc(-c3c[nH]c4ncccc34)s2)cc1`, the growth was 83.4% in [1]; 106% in [2]; 59.6% in [3]; 91.7% in assay [4]; 93.2% in [5]; 81.6% in [6]. The growth in assay [7] is 91.6%; in assay [8], 81.2%; in assay [9] it was 97%; in assay [10], 99.6%.
On to `N#C/C(C(=O)c1ccccc1)=C1/C(=O)Nc2ccccc21`, for which the growth in assay [1] is 106%; in [2], 102%; in assay [3], 66.9%; in [4], 98.8%; in assay [5], 103%; in [6] it was 97.6%. In addition, the growth in assay [7] is 95.6%; in assay [8] it was 94.6%; in assay [9], 104%; in [10], 113%.
Turning to `Cc1ccc(Cn2c(O)c(N=NC(=O)c3ccc(S(N)(=O)=O)cc3)c3ccccc32)cc1`, the growth in [1] was 106%; in assay [2] it was 111%; in assay [3] it was 92.4%; in assay [4], 100%; in assay [5] it was 97.8%; in [6] it was 94.5%. Moreover, the values for the growth in assay [7], in [8] and in [10] were 98.5%, 86.7% and 106%, respectively.
Turning to `CC1=CC[C@@H]2C(C)(C)C(=O)CC[C@@]2(C)[C@@H]1COc1ccc2ccc(=O)oc2c1`, the growth in assay [1] was 78.6%; in assay [2], 78.5%; in [3], 76.6%; in assay [4], 81%; in [5], 87.5%; in assay [6], 58.4%. The growth is 26.1% in assay [7], 41.9% in assay [8], 87.9% in assay [9] and 87.7% in assay [10].
For the molecule `CC(C)c1ccc(/C=N/N=C(N)N)cc1`, the growth in assay [1] is 89.6%; in assay [2], 70.6%; in assay [3], 76.9%; in [4], 97.1%; in assay [5], 89.7%; in assay [6] it was 48.4%. Also, the growth in assay [7] is 91.7%; in assay [8] it was 95.8%; in assay [10] it was 85.9%.
With `O=C(NNc1ccc(-c2ccccc2)nn1)c1ccccc1`, the growth is 103% in [1]; 107% in [2]; 71% in assay [3]; 95.4% in [4]; 101% in assay [5]; 102% in assay [6]. For the same molecule, the growth in assay [7] was 102%; in assay [8], 96.6%; in assay [10], 105%.
For the molecule `CC(C)C1=NOC(=O)C1=Cc1cn(-c2ccco2)nc1-c1ccccc1`, the growth in assay [1] was 77.8%; in assay [2], 86.3%; in assay [3] it was 80.8%; in [4], 89.8%; in assay [5], 75.6%; in assay [6], 78%. For the same molecule, the growth in assay [7] is 95.3%; in [8], 87.6%; in [9], 39.3%; in assay [10], 99%.
Take `C[C@H]1[C@H](C)CC[C@]2(C(=O)N3CCN(C)CC3)CC[C@]3(C)C(=CC[C@@H]4[C@@]5(C)C/C(=C/c6ccco6)C(=O)C(C)(C)[C@@H]5CC[C@]43C)[C@H]12`: the growth in [1] was 32.5% [100 µM]; in assay [2], 26.3% [100 µM]; in assay [3] it was 62.3% [100 µM]; in assay [4], 47.7% [100 µM]; in assay [5], 17.4% [100 µM]; in [6] it was 29.9% [100 µM]. The growth in assay [7] was -46.8% [100 µM] (active); in assay [8] it was 32.8% [100 µM]; in assay [10] it was 35% [100 µM].
`Cc1ccc(S(=O)(=O)Oc2ccc([N+](=O)[O-])cc2[N+](=O)[O-])cc1`: the growth in [1] was 19%; in assay [2], 98.2%; in [3] it was 98.9%; in assay [4], 110%; in [5], 94.4%; in assay [6], 83.6%. Further, the growth in assay [7] was 76.5%; in [8], 82.5%; in assay [9], 10.1%; in [10] it was 113%.
Regarding `NC(=O)c1c(NC(=O)COC(=O)Cc2ccccc2F)sc2c1CCC2`, the growth in assay [1] was 104%; in [2] it was 117%; in [3] it was 106%; in assay [4] it was 86.6%; in assay [5], 101%; in [6], 100%. Also, the growth in assay [7] was 91.1%; in assay [8], 97%; in assay [9], 110%; in [10], 97.2%.
As for `C[C@H]1[C@H](C)CC[C@]2(C(=O)O)CC[C@]3(C)C(=CC[C@@H]4[C@@]5(C)C/C(=C/c6ccco6)C(=O)C(C)(C)[C@@H]5CC[C@]43C)[C@H]12`, the growth was -71.2% [100 µM] (active) in assay [1]; -67.9% [100 µM] (active) in assay [2]; -55.9% [100 µM] (active) in assay [3]; -52.6% [100 µM] (active) in assay [4]; -64.5% [100 µM] (active) in assay [5]; -67.1% [100 µM] (active) in [6]. The growth in assay [7] was -91.7% [100 µM] (active); in [8], -94.4% [100 µM] (active); in [9], -91.7% [100 µM] (active); in assay [10], -79.2% [100 µM] (active).
As to `CCN(CC)c1cc(N)c(Cc2c(N)cc(N(CC)CC)cc2Cl)c(Cl)c1`, the growth is 91.7% in assay [1]; 27.6% in assay [2]; 8.86% (active) in assay [3]; 35.1% in [4]; 21.6% in assay [5]; 38.4% in assay [6]. For the same molecule, the growth in assay [7] was -27.8% (active); in [8], 47.5%; in [9], 37.7%; in [10], 53.2%.
As to `NC(=S)Cc1ccccc1`, the growth is 97.3% in assay [1]; 101% in assay [2]; 88% in assay [3]; 98.2% in assay [4]; 100% in assay [5]; 102% in assay [6]. In addition, the growth was 100% in assay [7], 93.9% in [8] and 105% in assay [10].
Consider `CC(C)C1=NOC(=O)C1=Cc1cn(-c2cccnc2)nc1-c1ccccc1`, for which the growth was 94.2% in [1]; 99.1% in [2]; 88.4% in assay [3]; 93.9% in [4]; 83.5% in assay [5]; 94.1% in assay [6]. Also, the growth in assay [7] was 102%; in assay [8] it was 90.4%; in assay [9], 80.2%; in assay [10], 112%.
Take `CCN1CCN(CC(=O)Nc2nc3ccc(NCc4ccc(Cl)cc4)cc3s2)CC1`: the growth in assay [1] was 0.991% (active); in [2], 19.6%; in assay [3] it was 103%; in [4], 79.6%; in assay [5] it was 58.2%; in [6], 52.7%. The growth was -37.9% (active) in assay [7], -12% (active) in assay [8], 16.9% in [9] and 24.7% in assay [10].
Turning to `CC(C)c1ccc(C(=O)Nc2nc3ccc(O)cc3s2)cc1`, the growth in assay [1] is 7.82% (active); in [2], 30.4%; in [3], 63.7%; in assay [4] it was 53.8%; in assay [5] it was 58.4%; in assay [6], 42.4%. Besides, the growth was -6.4% (active) in assay [7], 10.8% in [8], -25.9% (active) in [9] and 26.5% in assay [10].
Consider `CCCCC(CC)COC(=O)C[N+](C)(C)CCOC(c1ccccc1)c1ccccc1` (centres undefined), for which the growth was 96.2% in [1]; 28.3% in assay [2]; 10.8% in assay [3]; 40.7% in assay [4]; 30.8% in [5]; 19.5% in assay [6]. The growth in assay [7] is -79.8% (active); in assay [8], -20.1% (active); in [10], 11.1%.

(Values after PubChem BioAssay (NCI).)
